This is part of a sample that, as a whole, favours compounds with a hit. Of some 83,000 tested, about 20% had one in any assay.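 In brief: 96-well plates, 48 h treatment, single concentration, percent growth endpoint.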 Values without a mark were called inactive. The source made the active and inactive calls. Rule for the calls: active = growth percent below 10; inactive = the rest.

Holding throughout (assay): NCI-60 one-dose screen, 48 h (100 = growth as untreated, 0 = no growth, -100 = all killed)
Holding throughout (settings): 10 µM

The subject of test [1] is NCI-H23 lung.
In test [2] the test system is NCI-H226 lung.
The test system of test [3] is NCI-H322M lung.
Test [4] concerns HOP-62 NSCLC.
Test [5] relates to NCI-H460 lung.
Test [6] deals with HOP-92 NSCLC.
The subject of test [7] is A549/ATCC NSCLC.
Test [8] deals with COLO 205 colon.
Test [9] deals with DU-145 prostate.
In test [10] the test system is K-562 leukemia.
The subject of test [11] is MDA-MB-231 breast.
The test system of test [12] is RXF 393 renal.
The subject of test [13] is SF-268 CNS.
Test [14] deals with SF-295 CNS.
In test [15] the test system is SF-539 CNS.
For test [16], the system named is UACC-257 melanoma.
In test [17] the test system is M14 melanoma.
The subject of test [18] is NCI-H522 lung.
The subject of test [19] is 786-0 renal.
Test [20] has as its system MALME-3M melanoma.

As to `CCCCC1(CC)COC(CCC)OC1` (centres undefined), the growth in test [1] was 111%; in [2] it was 98%; in test [3], 117%; in test [4], 95.9%; in test [5], 115%; in [6] it was 79.7%. Moreover, the growth is 103% in test [7]; 114% in test [8]; 102% in test [9]; 106% in test [10]; 106% in test [11]; 101% in [12]. The growth in test [13] was 98.6%; in test [14], 119%; in test [15] it was 98.3%; in test [16] it was 101%; in test [17], 99.7%.
As for `CC1CCC2C(C)(C)C3CC12CC1OC13C` (centres undefined), the growth in test [1] is 107%; in [2], 99.1%; in test [3], 117%; in test [4], 109%; in test [5], 100%; in test [18], 91.7%. Also, the growth was 110% in test [7]; 98% in test [19]; 109% in [8]; 117% in test [9]; 123% in test [10]; 107% in test [20]. For the same compound, the growth was 110% in test [11]; 98.9% in test [12]; 110% in test [13]; 104% in test [14]; 98.9% in test [15]; 113% in [16]. In test [17], the growth is 109%.
As to `NC(=O)N/N=C\c1ccco1`, the growth in test [1] was 108%; in test [2], 102%; in test [3] it was 94.1%; in test [4], 112%; in test [5], 117%; in test [18] it was 92.1%. Further, the growth in test [7] is 110%; in test [19] it was 104%; in test [8], 119%; in test [9] it was 131%; in [10] it was 100%; in test [20] it was 114%. In addition, the growth in test [11] is 110%; in test [12], 109%; in [13], 112%; in test [14] it was 132%; in [15], 109%; in [16], 85.1%. The growth in test [17] is 104%.
As for `CC1(C(=O)O)NC(C(=O)O)Cc2c1[nH]c1ccccc21` (centres undefined), the growth is 101% in [1]; 93.8% in [2]; 91.5% in test [3]; 102% in test [4]; 105% in [5]; 92.6% in [18]. Besides, the growth in test [7] was 101%; in [19], 104%; in test [8], 104%; in test [9], 110%; in [10], 96.9%; in test [20], 90.5%. In addition, the growth in test [11] was 104%; in [12], 110%; in [13], 113%; in test [14], 90.2%; in [15], 105%; in test [16], 87.6%. Moreover, in test [17], the growth was 96.7%.
Turning to `COc1ccc(Oc2c(I)cc(CC(NC(C)=O)C(=O)O)cc2I)cc1` (centres undefined), the growth in test [1] was 61.9%; in test [2], 73%; in [3], 102%; in [4] it was 80.9%; in test [5], 104%; in test [18], 103%. Also, the growth in [7] is 87.3%; in [19], 71.7%; in test [8] it was 108%; in [9] it was 107%; in test [10] it was 63.9%; in test [20], 88.4%. Besides, the growth in [11] was 78.8%; in test [12] it was 88.6%; in test [13], 91.7%; in test [14], 62.3%; in test [15], 111%; in test [16], 83.8%. The growth in test [17] was 80.8%.
With `O=[N+]([O-])c1ccc(-c2ncc(-c3ccc(Br)cc3)o2)cc1`, the growth in test [1] is 93.7%; in test [2] it was 107%; in [3], 110%; in test [4], 114%; in test [5] it was 73.4%; in test [18], -2.2% (active). For the same compound, the growth is 30.5% in test [7]; 97.3% in test [19]; 134% in [8]; 112% in [9]; 97.3% in [10]; 125% in [20]. Besides, the growth in test [11] is 119%; in test [12], 106%; in [13], 107%; in test [14] it was 98.3%; in test [15], 101%; in test [16] it was 74.1%. For the same compound, the growth in test [17] is 109%.
On to `NCCC(=O)c1ccc(Cl)cc1`, for which the growth in [1] was 99.8%; in [2], 112%; in test [3], 102%; in test [4], 91%; in test [5], 107%; in [18], 100%. The growth in test [7] was 111%; in [19], 105%; in test [8], 106%; in test [9], 108%; in test [10], 98.1%; in [20], 109%. Besides, the growth was 110% in test [11]; 114% in test [12]; 100% in [13]; 105% in [14]; 104% in test [15]; 101% in test [16]. In test [17], the growth is 102%.
With `O=C(CCl)N1CCN(C/C=C/c2ccccc2)CC1`, the growth in [1] is 101%; in test [2], 79.8%; in [3], 109%; in [4], 97.2%; in test [5], 98.1%; in test [18] it was -80.4% (active). In addition, the growth in test [7] is 108%; in test [19] it was 101%; in test [8], 108%; in [9] it was 110%; in [10] it was 88.1%; in test [20], 83%. The growth in [11] is 100%; in test [12], 86.4%; in test [13], 87.7%; in test [14], 105%; in test [15] it was 104%; in test [16], 85.8%. For the same compound, in test [17], the growth was 90.1%.
Turning to `O=c1[nH]cc(Cl)cc1O`, the growth is 96.4% in test [1]; 95.5% in test [2]; 97.1% in test [3]; 103% in [4]; 94.1% in test [5]; 60.7% in [18]. Besides, the growth in [7] is 75.2%; in [19], 101%; in test [8], 112%; in test [9] it was 96.8%; in test [10], 48%; in test [20] it was 91.2%. Also, the growth in test [11] was 77.8%; in test [12] it was 107%; in [13] it was 79%; in [14] it was 82.4%; in [15] it was 96%; in [16] it was 92.3%. In addition, in test [17], the growth is 86.6%.
